# Shown are actives, neighbours in structure and some others; about 21% of the full set was active somewhere.
# HCV inhibitor = inhibitors of hepatitis C virus infection; Huh7.5.1 HCVcc-Cre infection, luciferase reporter, 44 h; Potency, µM (series often up to 41.8 µM), without a hit: at the top dose activity change, negative = inhibition, most hits filed as inhibitors; actives 3.4% (n = 340,000); AID 651820; note: potency is the fitted concentration of half-maximal effect; % is set by controls: 0 for no effect and ±100 for the full control effect
#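 Compounds are dispensed onto cells plated 4 h earlier at 1,000 per well, with HCVcc-Cre virus (about 0.5 moi) added next. Following 44 h of culture, luminescent signal is measured for 15 sec after 15 min with substrate at room temperature.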
# Pf growth 96h = inhibits malaria parasite growth, 96 h. P. falciparum luciferase reporter growth, 96 h. Potency, µM (titrated, usually from 28.7 µM), for the others: top-dose activity change, negative = inhibition, usual class: inhibitors. actives 6.9% (n = 320,000); note: potency is the fitted concentration of half-maximal effect; % is set by controls: 0 for no effect and ±100 for the full control effect
#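 Readout is luminescence from an integrated firefly luciferase in P. falciparum. Red cells, 2% hematocrit and 0.05% parasitemia final, were cultured with compound through two parasite generations (96 hours) at 37 C, 5% CO2.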
# Cycloheximide cs = counter-screen for Shiga toxin inhibitors: cycloheximide protein synthesis inhibition; max response, %; actives 12% (n = 300,000); cell reporter, cycloheximide protein synthesis inhibition counterscreen; in the data active = max response mostly above about 13%, no sharp cut-off; inactive = mostly below about 14%; note: read at 38.3 µM for the half of the compounds with a filed dose; 0% is about no effect
# HCMV inh = inhibitors of human cytomegalovirus | activity change, negative = inhibition, % at 57.5 µM | actives 4.5% (n = 410,000) | AID 1259415 | HFF cells, HCMV-luciferase reporter, 72 h; stronger effect = lower value; in the data active = activity change below about -60%; inconclusive = no clear call, values can overlap the other calls; inactive = above about -39%; note: % is set by controls: 0 for no effect and ±100 for the full control effect
#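 Human foreskin fibroblasts infected with luciferase-reporter HCMV at MOI 1 PFU/cell, compounds at two doses. Luciferase measured 72 h post infection; normalized to buffer-only basal and Salinomycin (10uM) controls.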
# Pf growth 48h = inhibits P. falciparum growth in the first generation, 48 h; Potency, µM (titrated, usually from 28.7 µM), for inactives: at the top dose activity change, negative = inhibition, most hits filed as inhibitors; actives 5.9% (n = 310,000); AID 504832; P. falciparum luciferase growth in erythrocytes, 48 h; note: potency is the fitted concentration of half-maximal effect; % is set by controls: 0 for no effect and ±100 for the full control effect
#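 Compounds are pin-transferred into medium, infected erythrocytes (2% hematocrit, 0.1% parasitemia final) are added, and plates sit one parasite generation at 37 C in 5% CO2. Detection reagent is then added and luminescence measured.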
# Shiga toxin inh = blocks Shiga toxin action in Vero cells; inhibition, % at 38.7 µM; Vero cells, Shiga toxin protein synthesis inhibition reporter; actives 9.2% (n = 290,000); in the data active = inhibition mostly above about 28%, no sharp cut-off; inactive = mostly below about 43%; note: 0% is about no effect
# Active calls of the source: *; i = inactive; u = inconclusive; x = not tested or not shown; [ ] = remark or other dose. Unless noted, calls come from the whole dose curve; as a rule, active = well fitted inhibition curve with a large enough effect; inconclusive = small, poorly fitted or top-dose-only effect, or another doubt; inactive = no such curve, though single readings can be large or run the other way.
SMILES,HCV inhibitor,Pf growth 96h,Cycloheximide cs,HCMV inh,Pf growth 48h,Shiga toxin inh
Cc1ccc(C(=O)/C=C/c2cn(CN3CCN(C)CC3)c3ccccc23)cc1,u,x,34.7*,21.3,34.9%,85.4*
Cc1cc(C=C2C(=O)c3ccccc3C2=O)c(C)n1C,3.3%,4.65µM*,64.8*,-16.6,-18.3%,63.0*
Cc1[nH]n(C(N)=S)c(=O)c1N=Nc1ccccc1C(F)(F)F,-7.5%,7.5%,20.2,-4.7,-10.6%,16.1
COc1ccc(C=C2CCc3ccccc3C2=O)cc1,x,x,x,15.4,x,x
O=C(Nc1cccc2ccccc12)c1ccc(Cn2cc(Cl)cn2)cc1,-29.1%,13.1µM*,-0.8,-1.4,u,-19.2
COc1cccc(S(=O)(=O)Nc2ccc3c(c2)OCCO3)c1,-9.8%,67.4%,36.7*,-37.0,48.2%,51.7*
CC(Sc1n[nH]c(N)n1)C(=O)NC1CCCCC1C (stereo unspecified),20.4%,1.5%,-2.1,-20.9,85.5%,-2.2
COc1ccc(CN2C(=O)c3cccnc3C2=O)cc1S(=O)(=O)N1CCCCC1,26.5%,22.6%,-1.6,16.3,-1.7%,-5.1
CCCS(=O)(=O)c1ncc(Cl)c(C(=O)Nc2ccc(S(=O)(=O)Nc3ncccn3)cc2)n1,16.6%,u,9.9,-19.9,41.1%,17.1
N#CCCn1cc(C(=O)Nc2ccc([N+](=O)[O-])cc2)c(-c2ccccc2)n1,1.4%,-21.5%,-2.7,-32.1,-15.4%,-4.9
CCc1c(-c2ccc(Cl)cc2)ncn1CCc1ccccc1OC,x,x,x,-22.6,x,x
O=C(Nc1cccnc1)c1cc(-c2cccc(Br)c2)nc2ccccc12,-22.6%,1.0%,-1.9,4.0,3.7µM*,-16.4
COc1ccc(C(=O)Cn2c(=O)c(-c3cc(C)ccc3NC(C)=O)nc3ccccc32)cc1,x,x,x,11.0,x,x
COc1ccc(CNC(=O)C2CCN(S(=O)(=O)c3cccc(-c4noc(C)n4)c3)CC2)cc1,x,x,x,7.9,x,x
CCC1=C(OC(=O)N(CC)CC)N2C(=O)OC(=NCCc3c[nH]c4ccccc34)[C@]2(C)[C@H]2C1=CC[C@H]1C(=O)N(C)C(=O)[C@H]12,-9.1%,u,-1.3,0.4,10.4µM*,-3.7
CCOC(=O)c1ccc(-n2[nH]c(-c3ccccc3)cc2=O)cc1,14.1µM*,u,-0.5,30.3,u,7.2
COCCNc1cc(C)c(C#N)c2nc3ccccc3n12,u,x,-1.8,-4.0,u,-10.3
COc1cc(CN(C)CC(=O)c2[nH]c(C)c(C(C)=O)c2C)ccc1OC(F)F,u,u,-2.5,23.0,u,7.2
CCOc1ccc(/C=C2\CCc3ccccc3C2=O)cc1,-4.2%,i,29.9*,9.0,25.5%,70.7*
COc1cc2c(cc1OC)C(COc1ccc3c(C)cc(=O)oc3c1)N(C(=O)c1ccc(C)cc1)CC2 (stereo unspecified),x,x,x,-18.8,x,x
O=C(CNC(=O)c1ccccc1)N/N=C/c1ccc([N+](=O)[O-])s1,u,4.15µM*,20.1,u,u,12.4
COc1ccccc1NS(=O)(=O)c1cccc(C(=O)N2CCN(C/C=C/c3ccccc3)CC2)c1,u,8.28µM*,-2.3,1.0,5.86µM*,-0.9
CCC(C)[C@H](NC(=O)N1CC(=O)Nc2ccccc21)C(=O)N1CCC[C@H]1C(=O)O (stereo partly specified),3.6%,u,-1.8,6.0,35.6%,0.1
CSc1ccc(NC(=O)NCCCN2CCC(Cc3ccccc3)CC2)cc1,10µM*,u,-3.1,-63.3*,8.28µM*,-4.8
COC(=O)C1=C(C#N)NC(C)=C(C(=O)OC(C)C)C1c1cccc([N+](=O)[O-])c1 (stereo unspecified),x,1.2µM*,x,x,7.57µM*,x
SMILES,HCV inhibitor,Pf growth 96h,Cycloheximide cs,HCMV inh,Pf growth 48h,Shiga toxin inh
CCCSc1ncc(Cl)c(C(=O)Nc2ccc(S(=O)(=O)N3CC(C)OC(C)C3)cc2)n1 (stereo unspecified),10µM*,u,8.1,-67.5*,x,3.3
Oc1ccc(N2CCN(c3ncnc4sc(-c5ccccc5)cc34)CC2)cc1,u,14.7µM*,5.7,100.6,u,15.9
O=C(NCCc1ccccc1)c1ccc(-c2cccnc2)c2ccoc12,x,x,x,-19.8,x,x
O=C(CN1CCN(CC(=O)c2ccccc2)CC1)c1ccccc1,-5.6%,x,x,-23.0,x,x
COc1ccccc1CNC(=O)COC(=O)/C=C/c1ccc2c(c1)OCO2,-6.2%,x,x,5.5,x,x
CCC(=O)N1CCN(c2nc(C)nc3sc(C)c(C)c23)CC1,u,u,-6.3,-68.2*,1.6%,-12.9
O=C(O)c1cccc(Oc2ccc(C(=O)O)c([N+](=O)[O-])c2)c1,4.6%,x,x,-17.7,x,x
CCc1nnc(NC(=O)CCC(=O)N2CCN(Cc3ccc(Cl)cc3)CC2)s1,u,x,-4.0,-15.1,u,-15.5
O=C(Nc1ccc(C(=O)N2CCCC2)cc1)c1ccccc1,-11.0%[8.37 µM],x,x,43.3,x,x
CC(=O)c1c(C)[nH]c(C(=O)OCC(=O)c2ccc(Br)cc2)c1C,x,x,x,-24.9,x,x
COc1ccccc1/C=N/NC(=O)CSc1ccc2ccccc2n1,u,-3.1%,25.4*,u,19.8%[0.00184 µM],69.6*
O=C(c1ccccc1)c1ccc(Cn2cc(-c3ccccc3)nn2)cc1,1.41µM*,55.9%,24.1*,u,36.9%,56.7*
CCCNC(=O)c1cc(C2CCCN(C(=O)c3ccc(OC)cc3)C2)on1 (stereo unspecified),x,x,x,10.3,x,x
Cc1ccnn1CC(=O)N/N=C/c1cn[nH]c1-c1ccc(F)cc1,8.5%,40.0%,-0.7,14.1,-10.6%,0.4
CCn1c(C)cc(/C=C2\NC(=O)N(CC(=O)Nc3ccc(F)cc3)C2=O)c1C,u,-26.0%,-1.4,-4.7,11.3%,22.0
CCOP(=O)(OCC)C(Nc1cccc([N+](=O)[O-])c1)c1ccc(OC)cc1 (stereo unspecified),1.5%,u,0.9,-35.3,u,6.4
COc1ccc2cc1Oc1ccc(cc1)C[C@H]1c3c(cc(OC)c4c3Oc3c(ccc5c3[C@H](C2)N(C)CC5)O4)CCN1C,6.6%,x,x,x,x,x
Cc1ccc(C)n1-c1c(C(=O)NCCCN2CCN(c3ccc(F)cc3)CC2)sc2ncccc12,x,x,x,19.2,x,x
CCOC(=O)c1c(-c2ccccc2)csc1NC(=O)c1nc(SCC)ncc1Cl,x,x,x,6.0,x,x
O=C(c1ccccc1Cl)N1CCc2ccccc2C1,2.1%,x,9.4,95.7,-24.4%,17.5
O=C(CSc1nc2cc(Cl)c(Cl)cc2[nH]1)c1ccc2c(c1)OCO2,-11.9%,4.65µM*,1.6,24.0,4.15µM*,20.1
CCCC(=O)OCC(=O)c1[nH]c(C)c(C(C)=O)c1C,18.8%,-4.7%,35.3*,19.7,u,49.3
O=S(=O)(NCCc1ccccn1)c1ccc(F)c(F)c1,11.9%,5.22µM*,-2.5,-15.7,12.7%,-6.5
COc1cccc(N2C(=O)CC(N3CCc4ccccc43)C2=O)c1 (stereo unspecified),27.2%,36.7%,23.7*,84.9,16.2%,35.0*

# High-throughput results as filed in PubChem BioAssay.
